Assay outcomes (PubChem)
Only some compounds are listed: those with a hit (about 2.7% of all), similar ones and a draw of the others.
CF NFkB block: inhibitors of PAF-induced NF-kB signaling, primary screen, cell-based, GFP fluorescence, uHTS | inhibition, % at 5 µM | KKLEB NF-kB-GFP reporter, GFP fluorescence overnight | actives 0.86% (n = 360,000);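 active = at least 50% inhibition at 5 µM, scaled per plate between neutral and stimulator controls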;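 note: PAF is a Pseudomonas aeruginosa culture filtrate used as stimulus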
KKLEB tox: cytotoxicity in KKLEB CF airway cells, primary screen, cytotoxicity control for CF NF-kB inhibitor project, cell-based, uHTS, fluorescence assay plates; activity change (cytotoxicity), % at 5 µM; actives 0.36% (n = 360,000); KKLEB CF airway cells viability, ATPlite luminescence, overnight; stronger effect = lower value; cells stimulated with P. aeruginosa culture filtrate; AID 602141, 2011;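 active = corrected activity change at or below -50% at 5 µM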
Shn3 inh set2: reduction of Shn3 3'UTR firefly luciferase signal, primary screen, Schnurri-3 inhibitor project, cell-based, Clone20 osteoblasts, set 2; inhibition, % at 12.5 µM; actives 0.52% (n = 360,000); Clone20 osteoblast Shn3 3'UTR firefly luciferase, 24 h;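 active = mean inhibition of at least 75% with every replicate also reaching 75%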
HIF-2a block: HIF-2a reporter inhibitors, primary screen, luminescence, 786-0 RCC cells; 786-0 RCC cells HIF-2a reporter, luciferase luminescence, overnight; inhibition, % at 18.8 µM; actives 0.72% (n = 360,000); AID 624352, 2012;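 active = inhibition of the luminescence signal of 40% or more relative to plate controls, in a single-dose primary screen at 18.75 µM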
Peg3 promoter: Peg3 promoter-driven luciferase inhibitors, primary screen, cell-based, HeLa, luciferase luminescence. actives 1.7% (n = 360,000). inhibition, % at 20 µM. HeLa PEG-Prom luciferase reporter, overnight;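 active = inhibition of at least 50% at 20 µM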
TRPM1 prom inh: inhibitors of MITF-dependent TRPM1 promoter reporter, primary screen, cell-based, SK-MEL-5, single point, luciferase; SK-MEL-5 TRPM1 promoter luciferase, 24 h; inhibition, % at 12.5 µM; actives 0.83% (n = 330,000);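 active = mean inhibition across replicates of 60% or more, whatever share of single replicates reaches that level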
A number is an active result; . = inactive; ? = inconclusive; / = no result shown; ! = not confirmed by another sample.

SMILES	CF NFkB block	KKLEB tox	Shn3 inh set2	HIF-2a block	Peg3 promoter	TRPM1 prom inh
Cc1ccc(-c2noc(CCC(=O)NCC3CCCO3)n2)cc1 (stereo unspecified)	.	.	.	.	.	.
COC(=O)C(C(=O)OC)c1ccccc1NS(=O)(=O)c1c(C)cc(C)cc1C	/	/	/	.	/	/
Cc1nn(-c2ccccc2)c(N2CCCC2)c1/C=N/NC(=O)c1cc(-c2cccnc2)nc2ccccc12	.	.	.	.	.	.
CC1(C(=O)NS(=O)(=O)c2ccc(C#N)cc2)CCN1C(=O)Cc1cc(F)ccc1F (stereo unspecified)	.	.	.	.	.	/
CCNC(=O)C1(C)CCN(C(=O)c2ccc(C(F)(F)F)cc2)C1 (stereo unspecified)	.	.	.	.	.	/
COc1cccc(C#Cc2cnc3c(c2)C(=O)N([C@@H](C)CO)C[C@H](C)[C@H](CN(C)C(=O)C2CCC2)O3)c1	.	.	.	.	.	/
C=CC[C@H](CC(=O)N[C@H](CO)Cc1ccccc1)C(=O)N[C@@H](COC(=O)[C@@H](CC=C)CC(=O)OC(C)(C)C)Cc1c[nH]c2ccccc12	.	.	.	.	63	.
Cc1ccc(CCNC(=O)c2nnc(CS(=O)(=O)c3ccccc3)o2)cc1	.	.	.	.	62	.
CC(C)(C)C(=O)NC(=S)NNC(=O)c1ccc(-c2ccccc2)cc1	56	.	94	.	.	?
Cc1cc(C)c(NS(=O)(=O)c2ccccc2)c(C)c1	.	.	.	.	.	.
COc1cc(O)c(C(=O)/C=C/c2ccccc2)c(OC)c1	.	.	.	.	61	/
O=C(O)c1ccc(Cl)c(S(=O)(=O)N(Cc2ccccc2)c2ccc(Cl)cc2)c1	.	.	.	.	.	.
O=S1(=O)N[C@@H](Cc2ccccc2)COc2ccc(Cl)cc21	.	.	.	.	.	/
O=C(Nc1ccc(-c2nc3cc(NC(=O)c4cccs4)ccc3o2)cc1)c1cccs1	.	.	.	.	.	73
CC(C)(C)OC(=O)NCc1ccc(NC(=O)c2nc[nH]c2C(=O)NCCNC(=O)c2[nH]cnc2C(=O)Nc2ccc(CNC(=O)OC(C)(C)C)cc2)cc1	72	.	.	.	84	.
COc1ccc(C(=O)/C=C2\C(=O)Nc3ccc(Br)cc32)cc1	.	.	.	.	76	.
O=C(NCC1CC1)C1Cc2c(-c3ccc4c(c3)OCO4)ccnc2O1 (stereo unspecified)	.	.	.	.	.	/
CCN1/C(=C/c2ccc3cc(C)ccc3[n+]2CC)Sc2cc(C)ccc21	.	.	?	63	97	85
C[C@]12C(=O)N(c3ccc(C(F)(F)F)cc3)C(=O)N1[C@H]1c3ccccc3OC[C@@H]1[C@H]2c1ccccc1	60	.	.	.	.	.
CSc1ncc(Cl)c(C(=O)Nc2ccccc2[N+](=O)[O-])n1	.	.	.	.	.	.
COc1ccc(CC2(CO)CCN(CC3=Cc4cc(Cl)ccc4OC3)CC2)cc1	.	.	90	.	.	.
COc1cc(/C=N\NC(=O)c2ccc(-c3ccccc3)cc2)cc(Br)c1O	65	.	.	.	.	.
CCCCCCCCCCCCCCCC[N+](C)(C)CCN(Cc1ccc(OC)cc1)c1ncccn1	.	.	.	86	105	103
C=CCC[C@H](Cc1ccc(F)cc1)C(=O)OC[C@H](Cc1c[nH]c2ccccc12)NC(=O)[C@@H](CC=C)CC(=O)N[C@H](CO)Cc1ccccc1	.	.	92	.	.	.
Cc1cc(Br)cn2c(Cc3cccc(F)c3)c(-c3ccccc3)nc12	.	.	.	.	.	/
